# Measured values published in PubChem BioAssay.
# Active and inactive are the calls of the source.
# Experiments:
# [1] = binders of probe aFSTL3 on microarray, primary screen, stem cell growth factor project, biochemical, small-molecule microarray, fluorescence 635/667 (AID 1064); conditions: higher = more signal;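 further: measures binding of the biotinylated anti-FSTL3 antibody to printed compounds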
# [2] = binders from COS7 lysate, DM2A8 probe, primary screen, torsin A project, cell lysate, small-molecule microarray, fluorescence 635/667 (AID 1065); conditions: higher = more signal, COS7 lysate expressing mutant human TOR1A
# [3] = binders of probe aFGF2 on microarray, primary screen, stem cell growth factor project, biochemical, small-molecule microarray, fluorescence 635/667 (AID 1067); conditions: higher = more signal;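 further: measures binding of biotinylated aFGF2 protein to printed compounds on slides; z-score merges feature fluorescence and signal-to-noise across triplicate slides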
# [4] = binders of probe aFGF10 on microarray, primary screen, stem cell growth factor project, biochemical, small-molecule microarray, fluorescence 635/667 (AID 1071); conditions: higher = more signal;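 further: score merges 667 nm spot intensity and signal to noise from triplicate slides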
# [5] = biological target: Neurogenic locus notch homolog protein 2 (Homo sapiens) (UniProt Q04721); assay: Notch2 binders on small-molecule microarrays, primary screen, biochemical, small-molecule microarray, 635 nm fluorescence, stem cell growth factors (AID 1073); conditions: Notch2 binding, higher = more signal
# [6] = biological target: Pro-neuregulin-1, membrane-bound isoform (Homo sapiens) (UniProt Q02297); assay: NRG1 binders on small-molecule microarrays, primary screen, psychiatric disease protein project, biochemical, small-molecule microarray, fluorescence 635/667 (AID 1075); conditions: NRG1 binding, 635 nm fluorescence, higher = more signal;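 further: score combines 667 nm spot fluorescence with signal to noise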
# [7] = system: Neuregulin-1 EGF-like domain; assay: binders of neuregulin-1 EGF-like domain, primary screen, biochemical, small-molecule microarray, 635 nm fluorescence (AID 1081); conditions: small-molecule microarray binding, higher = more signal;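 further: binding of the protein to compounds printed on small-molecule microarray slides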
# [8] = FRG1 promoter luciferase signal modulators, primary screen, FRG1 inhibition for FSHD, cell-based, C2C12 myotubes, firefly/Renilla luciferase, luminescence (AID 1084); conditions: higher = more signal, called active from +8 up or from −8 down
# [9] = binders of probe aFST on microarray, primary screen, stem cell growth factor project, biochemical, small-molecule microarray, fluorescence 635/667 (AID 1086); conditions: higher = more signal;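 further: score merges 667 nm fluorescence with signal-to-noise of each printed compound spot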
# [10] = binders of probe aHhip on microarray, primary screen, stem cell growth factor project, biochemical, small-molecule microarray, fluorescence 635/667 (AID 1087); conditions: higher = more signal;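 further: score merges spot fluorescence at 667nm with spot signal to noise ratio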
# [11] = system: PRMT1 (protein arginine N-methyltransferase 1); assay: PRMT1 binders on small-molecule microarrays, primary screen, biochemical, small-molecule microarray, 635 nm fluorescence (AID 1088); conditions: small-molecule microarray binding, higher = more signal;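 further: binding of Prmt1 protein to compounds spotted on small-molecule microarray slides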
# [12] = yeast growth modulation, basal conditions, primary screen, YJM789 clinical isolate, OD600, 24 h (AID 1089);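 further: growth of clinical yeast isolate S. cerevisiae YJM 789 seeded 1000 cells per well; test concentration not given here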; conditions: S. cerevisiae YJM789 growth, higher = more signal, called active from +8 up or from −8 down
# [13] = fission yeast growth modulation, primary screen, strain 972, OD600, 24 h, no modulator (AID 1090);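 further: basal condition with compound alone and no growth modifier present; test concentration not given here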; conditions: S. pombe 972 growth, higher = more signal, called active from +8 up or from −8 down
# [14] = S. cerevisiae growth modulation with rapamycin, primary screen, strain BY4716, OD600, 96 h (AID 1091); conditions: higher = more signal, called active from +8 up or from −8 down; further: test concentration not given here
# [15] = biological target: Torsin-1A-interacting protein 2 (Homo sapiens) (UniProt Q8NFQ8); assay: LULL1 binders on small-molecule microarray, primary screen, cell lysate, human LULL1 lysate, 635/667 nm fluorescence (AID 1092); conditions: hLULL1 lysate binding, 635 nm fluorescence, higher = more signal;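 further: probe is lysate of COS7 cells overexpressing human LULL1; score merges per-feature 667 nm fluorescence with signal-to-noise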
# [16] = E. coli growth modulation, two-sided OD650, primary screen, E. coli filamentation project, strain DRC41, 24 h (AID 1093); conditions: OD650, 24 h, higher = more signal, called active from +8 up or from −8 down;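 further: MC1000 strain lacking acrAB efflux and sulA so SOS filamentation is blocked; test concentration not given here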
# [17] = small-molecule microarray binders of probe aLefty2, primary screen, biochemical, biotinylated probe, 635/667 nm fluorescence (AID 1094); conditions: higher = more signal;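 further: score merges spot fluorescence near 667 nm with spot signal-to-noise ratio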
# [18] = system: Noggin (protein binding on small-molecule microarray); assay: Noggin binders on small-molecule microarray, primary screen, biochemical, 635/667 nm fluorescence (AID 1095); conditions: 635 nm fluorescence, higher = more signal;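 further: score merges 667 nm feature fluorescence with signal to noise over triplicate slides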
# [19] = biological target: Neurogenic locus notch homolog protein 3 (Homo sapiens) (UniProt Q9UM47); assay: NOTCH3 binders on small-molecule microarray, primary screen, biochemical, 635/667 nm fluorescence (AID 1096); conditions: NOTCH3 binding, 635 nm fluorescence, higher = more signal
# [20] = small-molecule microarray binders of probe aEGFR, primary screen, biochemical, biotinylated probe, 635/667 nm fluorescence (AID 1097); conditions: higher = more signal;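 further: probe is a biotinylated anti-EGFR antibody binding compounds printed on slides; score combines fluorescence near 667 nm and signal to noise of each spot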
# Sequence of Pro-neuregulin-1, membrane-bound isoform (Homo sapiens) (Q02297 whole entry, looked up, the tested form may be a part, canonical isoform): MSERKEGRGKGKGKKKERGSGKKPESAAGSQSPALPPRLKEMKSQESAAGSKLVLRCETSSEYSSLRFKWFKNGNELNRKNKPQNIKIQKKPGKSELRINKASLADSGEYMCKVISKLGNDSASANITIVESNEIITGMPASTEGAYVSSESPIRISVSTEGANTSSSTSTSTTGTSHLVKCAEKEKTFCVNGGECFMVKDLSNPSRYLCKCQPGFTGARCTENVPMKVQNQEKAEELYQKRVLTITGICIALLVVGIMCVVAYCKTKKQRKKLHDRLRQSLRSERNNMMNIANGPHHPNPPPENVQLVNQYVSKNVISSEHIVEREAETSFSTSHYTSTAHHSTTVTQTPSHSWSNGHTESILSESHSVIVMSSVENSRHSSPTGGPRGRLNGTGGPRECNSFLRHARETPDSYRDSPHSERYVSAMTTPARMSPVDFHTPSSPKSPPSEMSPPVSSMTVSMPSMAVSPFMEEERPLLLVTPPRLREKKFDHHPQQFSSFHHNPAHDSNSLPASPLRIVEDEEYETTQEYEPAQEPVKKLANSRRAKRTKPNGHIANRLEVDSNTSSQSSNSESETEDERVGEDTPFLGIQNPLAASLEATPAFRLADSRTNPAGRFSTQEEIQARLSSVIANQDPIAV
# Sequence of Neurogenic locus notch homolog protein 3 (Homo sapiens) (Q9UM47 whole entry, looked up): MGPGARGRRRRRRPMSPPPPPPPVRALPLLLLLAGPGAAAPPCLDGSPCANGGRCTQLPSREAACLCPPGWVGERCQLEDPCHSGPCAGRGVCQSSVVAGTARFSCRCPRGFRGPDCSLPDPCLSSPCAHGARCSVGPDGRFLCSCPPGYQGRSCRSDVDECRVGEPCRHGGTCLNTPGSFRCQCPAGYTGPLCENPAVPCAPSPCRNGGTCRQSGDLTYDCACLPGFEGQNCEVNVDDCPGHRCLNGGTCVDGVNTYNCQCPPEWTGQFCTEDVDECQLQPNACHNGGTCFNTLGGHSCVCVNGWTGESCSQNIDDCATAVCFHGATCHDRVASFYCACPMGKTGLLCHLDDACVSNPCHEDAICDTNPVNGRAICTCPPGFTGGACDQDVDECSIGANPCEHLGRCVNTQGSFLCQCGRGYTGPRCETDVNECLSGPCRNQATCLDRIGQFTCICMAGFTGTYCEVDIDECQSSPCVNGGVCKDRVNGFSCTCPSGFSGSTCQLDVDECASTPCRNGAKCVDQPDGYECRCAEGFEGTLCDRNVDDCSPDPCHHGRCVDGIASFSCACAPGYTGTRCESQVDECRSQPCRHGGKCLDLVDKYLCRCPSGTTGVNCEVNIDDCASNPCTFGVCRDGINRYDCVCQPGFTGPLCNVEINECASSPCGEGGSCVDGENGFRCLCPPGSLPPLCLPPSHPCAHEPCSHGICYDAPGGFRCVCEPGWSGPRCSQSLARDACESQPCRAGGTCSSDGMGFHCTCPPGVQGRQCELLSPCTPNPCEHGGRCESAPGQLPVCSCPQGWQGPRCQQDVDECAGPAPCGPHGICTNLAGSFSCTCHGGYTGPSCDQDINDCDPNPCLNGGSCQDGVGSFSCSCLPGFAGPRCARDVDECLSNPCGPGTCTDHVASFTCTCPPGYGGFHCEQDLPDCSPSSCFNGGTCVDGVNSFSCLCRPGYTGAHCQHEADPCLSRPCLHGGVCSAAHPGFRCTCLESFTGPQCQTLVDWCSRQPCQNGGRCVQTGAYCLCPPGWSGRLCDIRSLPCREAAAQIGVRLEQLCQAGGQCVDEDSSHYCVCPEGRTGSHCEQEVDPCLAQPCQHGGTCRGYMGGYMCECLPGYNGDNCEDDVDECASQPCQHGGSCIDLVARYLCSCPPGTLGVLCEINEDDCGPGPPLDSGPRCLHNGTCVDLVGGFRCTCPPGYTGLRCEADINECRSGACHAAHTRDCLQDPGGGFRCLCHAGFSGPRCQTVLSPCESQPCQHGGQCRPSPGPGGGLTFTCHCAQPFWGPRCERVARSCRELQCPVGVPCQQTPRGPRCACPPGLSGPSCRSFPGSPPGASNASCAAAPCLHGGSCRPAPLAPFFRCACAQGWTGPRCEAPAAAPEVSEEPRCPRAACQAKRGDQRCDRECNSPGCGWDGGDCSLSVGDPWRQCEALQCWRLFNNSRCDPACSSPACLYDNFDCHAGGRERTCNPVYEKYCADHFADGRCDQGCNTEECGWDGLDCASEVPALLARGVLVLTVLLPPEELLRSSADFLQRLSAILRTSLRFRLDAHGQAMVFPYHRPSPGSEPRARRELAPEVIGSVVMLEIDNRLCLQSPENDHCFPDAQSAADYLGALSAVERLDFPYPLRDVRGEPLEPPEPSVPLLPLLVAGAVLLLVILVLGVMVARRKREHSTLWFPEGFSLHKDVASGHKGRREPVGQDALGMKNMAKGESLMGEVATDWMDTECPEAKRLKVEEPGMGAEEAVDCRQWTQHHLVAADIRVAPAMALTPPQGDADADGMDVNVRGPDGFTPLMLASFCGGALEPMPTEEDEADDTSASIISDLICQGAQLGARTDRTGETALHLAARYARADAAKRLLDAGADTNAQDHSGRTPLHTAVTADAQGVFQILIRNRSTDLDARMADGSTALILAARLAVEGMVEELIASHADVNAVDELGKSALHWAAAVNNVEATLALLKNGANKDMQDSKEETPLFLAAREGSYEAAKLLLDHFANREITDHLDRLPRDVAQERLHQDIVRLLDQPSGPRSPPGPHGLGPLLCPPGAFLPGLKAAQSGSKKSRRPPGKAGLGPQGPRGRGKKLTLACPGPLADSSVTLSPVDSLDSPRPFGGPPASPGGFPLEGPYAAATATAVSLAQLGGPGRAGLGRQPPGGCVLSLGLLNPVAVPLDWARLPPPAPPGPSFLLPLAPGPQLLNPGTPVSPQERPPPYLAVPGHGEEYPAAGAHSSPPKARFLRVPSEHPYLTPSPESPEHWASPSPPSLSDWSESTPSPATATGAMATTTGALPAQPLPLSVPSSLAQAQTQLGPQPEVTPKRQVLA
# Sequence of Torsin-1A-interacting protein 2 (Homo sapiens) (Q8NFQ8 whole entry, looked up): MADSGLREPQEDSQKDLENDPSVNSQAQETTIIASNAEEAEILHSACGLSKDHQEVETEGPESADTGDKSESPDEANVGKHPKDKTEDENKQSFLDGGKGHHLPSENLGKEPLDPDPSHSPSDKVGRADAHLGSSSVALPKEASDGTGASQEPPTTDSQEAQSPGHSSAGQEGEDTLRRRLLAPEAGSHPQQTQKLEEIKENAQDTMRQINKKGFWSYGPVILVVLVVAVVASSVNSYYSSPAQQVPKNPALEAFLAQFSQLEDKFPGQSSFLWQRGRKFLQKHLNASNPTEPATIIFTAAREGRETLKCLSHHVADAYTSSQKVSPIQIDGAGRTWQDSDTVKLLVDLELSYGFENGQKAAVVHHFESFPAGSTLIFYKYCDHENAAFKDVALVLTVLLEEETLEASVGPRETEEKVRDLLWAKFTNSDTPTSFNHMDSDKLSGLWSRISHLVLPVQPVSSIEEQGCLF
Compound,composite z-score [1],composite z-score [2],composite z-score [3],composite z-score [4],composite z-score [5],composite z-score [6],composite z-score [7],z-score [8],composite z-score [9],composite z-score [10],composite z-score [11],z-score [12],z-score [13],z-score [14],composite z-score [15],z-score [16],composite z-score [17],composite z-score [18],composite z-score [19],composite z-score [20]
O=C(NCC(F)(F)F)[C@@H]1c2ccccc2C(=O)N(Cc2cc(F)cc(C(F)(F)F)c2)[C@H]1c1ccc(CO)cc1,0.148,-0.823,-0.0996,-0.762,-1,-0.381,1.06,-0.0411 (inactive),-0.317,-0.218,-0.264,0.0042 (inactive),-0.793 (inactive),0.29 (inactive),2.29,0.463 (inactive),-0.0998,-1.08,-1.13,-0.278
COC(=O)Cn1c(C(=O)N(C)C)cc2c1C[C@H]1CN(C(=O)c3ccccc3)[C@@](Cc3ccc(F)cc3)(C(=O)OC)[C@@H]21,0.0501,-0.152,0.154,1.24,1.65,0.88,1.13,-0.438 (inactive),0.114,-0.15,-0.397,1.28 (inactive),1.42 (inactive),1.61 (inactive),2.81,-0.581 (inactive),0.639,-0.327,0.104,0.561
COc1cc(OC)c(C(O)C2C=CC3C(=O)N(C)C(=O)C3N2NC(=O)OC(C)(C)C)cc1Br (stereo not given),0.411,-0.381,0.232,0.843,1.76,1.85,1.37,-0.612 (inactive),1.84,0.0522,1.54,0.24 (inactive),-0.324 (inactive),0.828 (inactive),3.39,-0.188 (inactive),0.368,0.137,1.02,0.128
COC(=O)c1nc2oc1CC[C@@H](CO)NC(=O)N(C)Cc1cnnn1C[C@H](Cc1ccccc1)NC2=O,-0.195,-0.328,-0.062,-0.135,-0.444,0.243,0.434,-0.988 (inactive),-1.08,-0.314,0.0909,-1.04 (inactive),0.127 (inactive),-0.335 (inactive),0.715,1.27 (inactive),-0.331,0.419,-0.139,-0.287
COC(=O)c1c(CC[C@@H](CO)NC(=O)N[C@H](Cn2cc(C3(O)CCCCC3)nn2)C(C)C)oc(C(C)=O)c1C(=O)OC,-0.413,0.945,-0.003,0.815,0.759,0.759,1.07,0.324 (inactive),0.253,-0.0237,1.57,-0.325 (inactive),-2.39 (inactive),0.0762 (inactive),1.12,1.66 (inactive),-0.0437,1.86,1.08,0.0274
[N-]=[N+]=NCc1ccccc1C[C@]1(C(N)=O)N=C(c2ccc(OCCCO)cc2)O[C@H]1c1ccccc1,0.124,0.514,-0.0129,0.726,0.639,1.89,1.14,-3.9 (inactive),1.56,-0.201,1.31,0.458 (inactive),-1.74 (inactive),2.34 (inactive),3.32,1.22 (inactive),0.158,-0.593,0.859,-0.02
